Screens: PubChem BioAssay, several laboratories
ANO1 activ: activates or potentiates the mouse TMEM16A chloride channel; Q8BHY3; HEK293 TMEM16A/YFP-H148Q/I152L, iodide quench fluorescence; active compounds read low; B-score at 10 µM; 340,000 compounds, 0.3% hits;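 active = fluorescence-ratio B-score plate-corrected deviation score at least 3 library SD below zero, with starting fluorescence score within 5 deviations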;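 note: channel opened by trigger with iodide after compound preincubation; score built on the fluorescence ratio of max minus min over baseline; more negative score means more quench and so TMEM16A activation or potentiation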
NOD2 RIPK2 PPI: inhibitors of human NOD2-RIPK2 interaction. O43353. CHO BLA complementation NOD2-RIPK2, CCF4 ratio. inhibition, % at 4.98 µM. 360,000 compounds, 0.38% hits. AID 624267; in the data active = inhibition above about 21%
Target sequence (O43353 whole entry, looked up): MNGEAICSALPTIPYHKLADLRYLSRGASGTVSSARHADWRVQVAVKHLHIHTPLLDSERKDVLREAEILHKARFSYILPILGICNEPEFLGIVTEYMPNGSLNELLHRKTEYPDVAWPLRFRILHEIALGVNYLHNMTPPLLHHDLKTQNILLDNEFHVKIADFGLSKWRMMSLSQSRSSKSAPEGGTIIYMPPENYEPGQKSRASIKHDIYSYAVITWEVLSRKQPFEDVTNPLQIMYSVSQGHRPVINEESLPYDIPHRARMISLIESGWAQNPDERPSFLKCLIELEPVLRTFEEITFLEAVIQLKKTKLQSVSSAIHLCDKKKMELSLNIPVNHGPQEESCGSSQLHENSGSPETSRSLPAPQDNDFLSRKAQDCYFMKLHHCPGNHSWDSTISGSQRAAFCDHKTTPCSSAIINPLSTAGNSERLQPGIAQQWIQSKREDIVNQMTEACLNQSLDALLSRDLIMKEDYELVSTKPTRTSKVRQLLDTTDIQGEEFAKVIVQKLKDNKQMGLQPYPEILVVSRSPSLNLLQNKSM
TLR9-MyD88 block: inhibitors of human TLR9-MyD88 binding. inhibition, % at 4.98 µM. 340,000 compounds, 0.21% hits. AID 504734. CHO BLA complementation TLR9-MyD88, CCF4 FRET ratio. Q9NR96+Q99836;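 active = inhibition above the mean over all tested compounds plus 3 SD, cut at about 21% in these data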
ANO1 block: mouse TMEM16A channel inhibition, primary screen; Q8BHY3; HEK293 TMEM16A/YFP iodide influx fluorescence, ionomycin; normalized B-score (activity score, 25-100; higher = stronger inhibition) at 10 µM; 310,000 compounds, 1.2% hits; AID 588511;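 active = ratio plate-corrected score three or more library SD toward inhibition, starting fluorescence score within five deviations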;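 note: score derived from kinetic fluorescence span divided by baseline fluorescence per well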
TLR4 MyD88 comp: TLR4-MyD88 interaction inhibition in cells; HeLa CL3-4 TLR4/MyD88 BLA complementation, FRET ratio; inhibition, % at 8.4 µM; 200,000 compounds, 0.18% hits; AID 861; O00206+Q99836; in the data active = inhibition above about 25%
m5-HT2A agonist: activates the mouse 5-HT2A serotonin receptor. P35363. CHO-K1 mHTR2A beta-arrestin complementation, luminescence; percent of 30 µM serotonin response. AID 624169. 360,000 compounds, 0.66% hits. activation, % at 7.6 µM;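 active = activation above a run cutoff, the mean activation of all tested compounds plus 3 SD, cut at about 14% in these data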
A number is an active result; - = inactive; . = no result given. Shown are actives, neighbours in structure and some others; about 2.4% of the full set was active somewhere.

SMILES	ANO1 activ	NOD2 RIPK2 PPI	TLR9-MyD88 block	ANO1 block	TLR4 MyD88 comp	m5-HT2A agonist
COc1ccc(NC(=O)CSc2nc3ccccc3c(=O)n2CCNC(C)=O)c(OC)c1	-	-	-	-	-	-
Cc1ccc(C(=O)C(c2ccccc2)N2Cc3ccccc3C2=N)cc1 (configuration not stated)	-	-	-	100	-	-
COc1ccc(CNC(=O)CN2C(=O)CSc3ccc(S(=O)(=O)N4CCCCC4)cc32)cc1	-	-	-	-	.	-
CC(C)N(C(=O)CSc1ncnc2sc(-c3ccccc3)cc12)C(C)C	-	-	-	25	-	-
CCc1nc(NCCCn2ccnc2)c2oc3ccccc3c2n1	-26	-	-	-	-	-
CC(=O)Nc1ccc(S(=O)(=O)NC(CC(=O)O)c2ccc(C)cc2)cc1 (configuration not stated)	-	-	-	-	.	-
O=C1c2ccccc2C(Nc2ccc(F)c(Cl)c2)N1Cc1ccco1 (configuration not stated)	-22.4	-	-	-	-	-
CCCCCCCC(=O)NNC(=O)c1ccc([N+](=O)[O-])cc1	-	-	-	-	-	-
CCCCCn1c(N2CCC(Cc3ccccc3)CC2)nc2c1c(=O)[nH]c(=O)n2C	-	-	-	100	-	-
CCOc1ccc(S(=O)(=O)N2CCC(C(=O)N3CCN(c4ccccc4)CC3)CC2)cc1	-	-	-	-	.	-
Cc1ccc(S(=O)(=O)N2CCN(C(=O)CC3CCCC3)CC2)cc1	-	-	-	-	-	-
C1=C(CCNc2ncnc3nc[nH]c23)CCCC1	-	-	-	25	-	-
O=C(NCCc1ccccc1)C1COc2ccccc2O1 (configuration not stated)	-	-	-	-	.	-
CN=C(Nc1ccc(C(=O)OC)s1)c1ccc(Cl)cc1	-	-	-	-	-	-
C=C(C(=O)c1ccccc1)C(CC(=O)c1ccccc1)c1ccccc1 (configuration not stated)	-	-	-	100	-	-
Cc1sc2ncnc(N3CCC(C(=O)NNC(=O)COc4ccc(Br)cc4)CC3)c2c1C	-	-	-	100	.	-
Cc1nn(-c2ccccc2)c(Cl)c1C(=O)N1CCN(c2ncnc3c2cnn3-c2ccccc2)CC1	-	-	-	25	-	-
CC[C@H](C)/C=C(C)/C=C/c1cc2c(cn1)C(=O)[C@@](C)(OC(C)=O)C(O)=C2Cl	.	-	.	.	.	-
Cc1cccc(OCC(=O)N/N=C\c2cc3c(cc2[N+](=O)[O-])OCO3)c1C	-	-	-	25	-	-
Cc1cc2occ(CC(=O)O)c2cc1C	-	-	-	-	-	-
N#C/C(=C(/O)c1ccc2c(c1)OCO2)c1nc2cc(C(F)(F)F)ccc2s1	-	-	-	100	.	-
CCCN1CCN(C(=O)c2ccc(CS(=O)c3ccc(Br)cc3)o2)CC1 (configuration not stated)	.	-	-	.	.	-
CN1OC[C@@H]2CN(Cc3ccc(Cl)cc3)[C@H](c3cccc(Br)c3)C[C@@H]21	.	-	-	.	.	-
O=C(O)c1ccccc1Nc1cccc(OCc2ccc3ccccc3n2)c1	-	-	-	100	.	-
Cc1sc(NC(=O)/C=C/c2ccco2)c(C(=O)OC(C)C)c1C	-	-	-	-	-	-
SMILES	ANO1 activ	NOD2 RIPK2 PPI	TLR9-MyD88 block	ANO1 block	TLR4 MyD88 comp	m5-HT2A agonist
O=C(Nc1ccccn1)C1CCN(C(=O)c2ccc(F)cc2)CC1	-	-	-	-	.	-
COc1ccc(C(=O)N2CCCCC2c2cc(C(=O)NCc3ccc(Cl)c(Cl)c3)no2)cc1 (configuration not stated)	.	-	.	.	.	-
O=C(Cc1ccc(Cl)cc1)Nc1ncc([N+](=O)[O-])s1	-42	-	-	.	-	-
CCN(c1ccccc1)c1nc(C#N)nc(N(CC)c2ccccc2)n1	-	-	-	25	.	-
CCCCn1cnc2c(SCc3ccc(Cl)cc3)nc(N)nc21	-	-	-	.	.	-
COc1ccc(OCC(=O)NCCNC(=O)c2ccncc2)cc1	-	-	-	-	.	-
